Source: PubChem
An excerpt weighted towards active compounds, which were near 7.4% of everything screened.
SMN2 splice up = increases expression of the SMN2 splice variant; HEK293 SMN2-luciferase splicing reporter, luminescence, 30-36 h; Potency, µM (series often up to 46.1 µM), most hits filed as activators; hit rate 2.8% among 210,000; also: nearly all actives have a fitted effect of over 55% in size
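qHTS luciferase splicing reporter: luminescence rises when SMN2 exon 7 is included in transfected HEK293 cells. Compound exposure lasted 30-36 h at 37C, with 4.5 mM final sodium butyrate as control, followed by a ONE-Glo read.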
ELG1 genotoxic = genotoxicity induction in ELG1-luciferase HEK293T cells. Potency, µM (top dose mostly 46 µM), most hits filed as activators. HEK293T ELG1-luciferase reporter, luminescence, 16 h. hit rate 1.3% among 330,000. AID 504466; also: nearly all actives have a fitted effect of over 60% in size
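Screening used a luciferase reporter fused to human ELG1 in HEK293T cells. Luminescence was read on a CCD plate imager after 16 hr exposure and 30 min ONE-Glo incubation.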
Rab9 prom act = Rab9 promoter activation; Huh7 Rab9 promoter-luciferase reporter, luminescence, 24 h; Potency, µM (series often up to 9.22 µM), usual class: activators; hit rate 2.8% among 320,000; also: nearly all actives have a fitted effect of over 60% in size
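Luminescence from Amplite-detected luciferase (10 minutes, ambient) reports Rab9 promoter activation. Before that, stable Rab9-luciferase Huh7 cells (1500/well, reduced-serum OP-MEM I plus 10% FBS) were exposed to compound for 24 hours at 37C.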
NPC1 prom act = NPC1 promoter activation; Huh7 NPC1 promoter luciferase reporter, 24 h; Potency, µM (series often up to 9.22 µM), actives largely listed as activators; hit rate 2.4% among 320,000; also: nearly all actives have a fitted effect of over 60% in size
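Huh7 reporter cells (NPC1 promoter driving luciferase) are dosed with compound for 24 h at 37 °C, 5% CO2; luciferase detection reagent is then added and luminescence measured after 10 min at ambient temperature.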
KinaseGlo FLuc = counter-screen: inhibitors of Kinase-Glo firefly luciferase; Q27757; Kinase-Glo luciferase, ATP luminescence, 8 min; Potency, µM (titrated, usually from 38.3 µM), actives largely listed as inhibitors; hit rate 0.28% among 200,000; AID 1379; also: nearly all actives have a fitted effect of over 60% in size
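Substrate mix (final 50 mM imidazole pH 7.2, 50 mM KCl, 7 mM MgCl2, 10 uM ATP, 0.01% Tween 20, 0.05% BSA) plus pin-tool compound, then Kinase-Glo detection mix; 8 min ambient, luminescence read.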
FLuc counter = firefly luciferase modulation, counter-screen for miR-21 project; purified FLuc, Km substrates, luminescence inhibition; Potency, µM (doses to about 57.5 µM), usual class: inhibitors; hit rate 6.9% among 360,000; AID 588342; also: nearly all actives have a fitted effect of over 55% in size
Target sequence (P08659 whole entry, looked up): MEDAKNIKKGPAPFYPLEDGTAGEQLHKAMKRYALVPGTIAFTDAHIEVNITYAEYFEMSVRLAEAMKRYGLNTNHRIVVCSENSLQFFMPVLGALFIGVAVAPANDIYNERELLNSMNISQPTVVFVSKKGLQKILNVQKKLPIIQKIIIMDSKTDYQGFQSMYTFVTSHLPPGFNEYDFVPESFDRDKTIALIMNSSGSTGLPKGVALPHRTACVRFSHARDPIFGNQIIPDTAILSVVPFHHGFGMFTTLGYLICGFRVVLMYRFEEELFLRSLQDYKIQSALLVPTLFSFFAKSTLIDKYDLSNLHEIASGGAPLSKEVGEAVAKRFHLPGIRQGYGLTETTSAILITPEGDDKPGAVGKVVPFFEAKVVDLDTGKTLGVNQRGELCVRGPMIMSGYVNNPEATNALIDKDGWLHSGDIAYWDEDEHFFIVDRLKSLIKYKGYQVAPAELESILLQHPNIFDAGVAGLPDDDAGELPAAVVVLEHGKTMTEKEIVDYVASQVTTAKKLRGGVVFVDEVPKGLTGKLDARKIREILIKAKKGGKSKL
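Biochemical qHTS of compounds, final roughly 60 µM downward over six points, against 10 nM purified firefly luciferase using Km concentrations of substrates (10 uM D-luciferin, 10 uM ATP) in Tris acetate pH 7.5 buffer; luminescence output.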
Numbers stand for hits; n = inactive; u = inconclusive; x = no result given; [ ] = another dose, or the depositor's remark. Calls follow the shape of the dose curve; as a rule, active = well fitted curve in the direction sought with a large enough effect; inconclusive = small, poorly fitted or top-dose-only effect, or another doubt; inactive = no such curve, though single readings can be large; an effect the other way counts as inactive or inconclusive.

SMILES	SMN2 splice up	ELG1 genotoxic	Rab9 prom act	NPC1 prom act	KinaseGlo FLuc	FLuc counter
COC(=O)c1ccccc1NC(=O)Nc1cc(C)ccn1	n	n	n	n	u	n
Cc1nnc2sc(SCc3ccccc3)nn2c1=O	n	n	n	n	n	n
COc1ccc(NC(=O)c2cc3ccccc3[nH]2)cc1	x	u	2µM	3.16µM	x	u
Cc1ccccc1Cn1c(CN2CCC(C(=O)NCc3cccnc3)CC2)cc2ccccc21	x	x	x	x	x	n
O=C(O)c1ccc(C(=O)O)c(C(=O)c2ccc(NC(=O)c3ccccc3)cc2)c1	x	n	n	n	x	19µM
Cc1ccc(NC(=O)Cn2cc(S(=O)(=O)Cc3ccc(F)cc3)c3ccccc32)cc1Cl	x	x	x	x	x	n
CCc1ccc2oc(-c3cccc(NC(=O)c4ccc(-c5cccc([N+](=O)[O-])c5)o4)c3)nc2c1	u	x	x	x	x	2.7µM
Cc1ccc(NC(=O)CCS(=O)(=O)c2ccc3nc(C)sc3c2)cc1	x	n	n	n	x	n
CS(=O)(=O)c1nsc2nc(=O)c(/C=C3\C=Nc4ccccc43)c(N)n12	n	n	n	n	n	15µM
COc1ccc(-c2cc3ccc(OC(C)C(=O)O)cc3oc2=O)cc1 (stereo not given)	x	u	n	n	x	26.9µM
COc1ccc(-c2nc3ccccc3c(=O)n2O)cc1	x	n	n	n	x	n
COc1ccc(NC(=O)c2ccco2)cc1NC(=O)c1ccc(Br)o1	n	n	n	n	n	n
Cc1ccc(CNC(=O)c2cc(Sc3ccc(F)cc3F)nc3ccccc23)cc1	x	x	x	x	x	n
Cc1ccc2nc(COc3ccccc3NC(=O)c3ccccc3F)cc(=O)n2c1	x	x	x	x	x	n
Cc1ccc(-c2noc(Cn3cc(S(=O)(=O)N4CCCC4)ccc3=O)n2)cc1	x	n	n	n	x	24µM
CCOC(=O)c1cc(-c2ccc(F)cc2)n(CCC(=O)NCCc2ccc(C)cc2)c1C	x	x	x	x	x	n
COc1cc(OC)c(NC(=O)Nc2c(C)n(C)n(-c3ccccc3)c2=O)cc1Cl	n	x	x	x	x	n
COC(=O)c1cn[nH]c1NC(=S)Nc1ccc(C)cc1Cl	n	0.58µM	0.56µM	0.4µM	n	0.38µM
O=[N+]([O-])c1ccc(NCCO)c(OCCO)c1	n	x	x	x	x	x
Cc1cccc(N2CCN(S(=O)(=O)c3c(C(=O)N4CCC(C)CC4)c(C)n(C)c3C)CC2)c1C	x	x	x	x	x	n
CCOC(=O)Cc1csc(NC(=O)c2ccc3ncsc3c2)n1	x	n	n	n	x	15µM
O=C(N/C=C/c1ccccc1)Nc1ccc(Cl)cc1	u	u	4.5µM	3.5µM	n	6.7µM
COc1ccc(-c2cc3nc(C)cc(NCCO)n3n2)cc1	n	n	u	n	n	11µM
COC(=O)c1c(N)sc(C(=O)NCCc2ccccc2)c1C	x	0.23µM	u	u	x	0.095µM
Oc1[nH]c(N=C2N=c3ccccc3=N2)c2ccccc12	x	6.51µM	u	3.16µM	x	1.35µM
SMILES	SMN2 splice up	ELG1 genotoxic	Rab9 prom act	NPC1 prom act	KinaseGlo FLuc	FLuc counter
CCc1nc(SCC(=O)Nc2ccc(NC(C)=O)cc2)n[nH]1	n	x	x	x	x	n
CC(=O)c1c(C)[nH]c(C(=O)OCC(=O)NCCc2ccc(F)cc2)c1C	n	n	n	n	n	n
CC(C)c1ccc(OC(=O)c2ccc3c(=O)n4c(nc3c2)CCC4)cc1	x	u	n	n	x	12µM
CCCc1cc(NCc2ccccn2)n2c(nc3ccccc32)c1C#N	n	n	n	n	n	10.7µM
O=C(N=c1nc2ccccn2s1)c1ccccc1	1.78µM	0.13µM	u	0.891µM	2.51µM	0.19µM
COc1ccc(CNC(=O)Cc2c(C)c3c(cc(C)c4c(C)coc43)oc2=O)cc1	n	x	x	x	x	n
COc1ccc(C(=O)Nc2cccc(-c3nnc(-c4ccco4)o3)c2)cc1	n	n	n	n	n	19µM
Cc1ccn2cc(CCNS(=O)(=O)c3ccc4c(c3)OCCO4)nc2c1	n	n	n	n	n	n
O=C(OCc1nnc(-c2ccccc2)o1)c1cccc(-n2cnnn2)c1	x	n	n	n	x	n
COc1ccccc1-c1cc2nc(C)cc(C)n2n1	x	u	n	n	x	15µM
COC(=O)c1ccc2c(c1O)C(=O)c1ccccc1C2=O	n	u	n	n	n	8.5µM
Cc1c(Cl)cccc1-n1ncc(C(=O)NCCN2CCN(C)CC2)c1C1CCN(C(=O)OC(C)(C)C)CC1	x	x	x	x	x	n
Cc1cc2nccc(-c3ccccn3)n2n1	n	n	n	n	n	n
COc1ccc2nc(SCC(=O)c3ccco3)[nH]c2c1	u	u	1.78µM	2.24µM	n	5.36µM
O=C(Nc1cccc(O)c1)c1ccc(NC(=O)c2cccs2)cc1	x	u	n	u	x	15µM
